Lassa entry inh: inhibitors of Lassa virus binding or cell entry; hit rate 1.2% among 300,000; Lassa virus pseudotype entry inhibition, cell reporter; Potency, µM (titrated, usually from 37.9 µM), for the others: top-dose activity change, negative = inhibition, most hits filed as inhibitors; calls by dose curve; tested in HEK293 cells; note: potency is the fitted concentration of half-maximal effect; nearly all actives have a fitted effect of over 50% in size
Marburg entry inh: inhibitors of Marburg virus binding or cell entry. AID 540276. Marburg virus pseudotyped entry inhibition, cell reporter. Potency, µM (top dose mostly 37.8 µM), for the others: top-dose activity change, negative = inhibition, usual class: inhibitors. hit rate 1.8% among 300,000; calls by dose curve; tested in HEK293 cells; note: potency is the fitted concentration of half-maximal effect
FMDV inh: foot and mouth disease virus antiviral activity. FMDV antiviral cell-based qHTS. Potency, µM (highest dose often 57.9 µM), for the others: at the top dose activity change, negative = inhibition, usual class: inhibitors. hit rate 1.2% among 410,000. AID 1159524; calls by dose curve; tested in HEK293T cells; note: read-out not given here; potency is the fitted concentration of half-maximal effect; nearly all actives have a fitted effect of over 45% in size
HCMV inh: human cytomegalovirus inhibition; HFF cells, HCMV-luciferase reporter, 72 h; hits give low values; activity change, negative = inhibition, % at 57.5 µM; hit rate 4.5% among 410,000; in the data active = activity change below about -60%; inconclusive = no clear call, values can overlap the other calls; inactive = above about -39%
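HFF cells seeded 16 h at 37C, treated with compounds, infected with luciferase-reporter HCMV at MOI 1 PFU/cell; luciferase read at 72 h post infection, normalized to buffer-only and Salinomycin controls.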
The depositor's hits bear a star; [ ] = dose if it differs, or a comment. Only some compounds are listed: those with a hit (about 6.2% of all), similar ones and a draw of the others. % is set by controls: 0 for no effect and ±100 for the full control effect.

O=C(c1ccc2nc[nH]c2c1)N1CCN(c2cccc(C(F)(F)F)c2)CC1 was read as Lassa entry inh inconclusive, Marburg entry inh 0%, FMDV inh -23% and HCMV inh 28.
Cc1ccc(Nc2nc(N)nc(CCl)n2)cc1 was read as Lassa entry inh inconclusive, Marburg entry inh inconclusive, FMDV inh 7% and HCMV inh -108*.
For Cc1nc2ncccn2c1-c1csc(Nc2ccccc2)n1 the results were Lassa entry inh -12%, Marburg entry inh inconclusive, FMDV inh inconclusive and HCMV inh 42.
CCCc1ccc(C(=O)NNc2ccc(F)cc2)cc1 was read as Lassa entry inh -10%[46.1 µM], Marburg entry inh 15%[46.1 µM], FMDV inh -6% and HCMV inh 34.
Cc1cc(C)cc(NC(=O)c2ccc3oc(=O)c(S(=O)(=O)c4ccc(F)cc4)cc3c2)c1 was read as Lassa entry inh -9%[46.1 µM], Marburg entry inh inconclusive, FMDV inh 20µM* and HCMV inh 5.
For O=C(Nc1ccc(CN2CCS(=O)(=O)CC2)cc1)c1ccc(F)cc1 the results were FMDV inh -8% and HCMV inh 26.
For N#Cc1cc([N+](=O)[O-])ccc1NC(=O)COC(=O)C1CCC(=O)N1 (configuration not stated) the results were Lassa entry inh 3%, Marburg entry inh 18%, FMDV inh -18% and HCMV inh -29.
Screening Cc1ccc(Cn2cnc3ccccc32)cc1C returned Lassa entry inh -1%, Marburg entry inh -13%, FMDV inh inconclusive and HCMV inh -63*.
`CCN(CC)CCCNC(=O)C1c2ccccc2C(=O)N(C)C1c1ccc(OC)cc1` (configuration not stated) gave Lassa entry inh -26%, Marburg entry inh inconclusive, FMDV inh -8% and HCMV inh -33.
Screening Nc1ncnc2c1ncn2C1O[C@H](CO)[C@@H](O)[C@@H]1O (some centres not stated) returned FMDV inh 0% and HCMV inh 35.
Screening CCCNC(=O)NC(=O)CSc1ccc(C)cc1C returned Lassa entry inh -1%[46.1 µM], Marburg entry inh inconclusive, FMDV inh 20% and HCMV inh inconclusive.
Screening CC1(C)Oc2ccc3ccc(=O)oc3c2/C(=C/Nc2cccc(O)c2)C1=O returned Lassa entry inh inconclusive, Marburg entry inh inconclusive, FMDV inh -27% and HCMV inh -35.
`Cc1ccc(C)c(N2CCN(C(=O)COc3cc(=O)n(C)c4ccccc34)CC2)c1` gave Lassa entry inh 18µM*, Marburg entry inh -24%, FMDV inh inconclusive and HCMV inh -24.
`O=C(c1ccccc1)N1CCN(C(=O)c2ccccc2)c2ccccc21` gave Lassa entry inh inconclusive, Marburg entry inh inconclusive, FMDV inh 35µM* and HCMV inh -100*.
CC(=O)N1CCN(CC(=O)Nc2ccccc2Sc2ccc(Cl)cc2)CC1 was read as Lassa entry inh 5µM*, Marburg entry inh -14%, FMDV inh inconclusive and HCMV inh -71*.
CC(=O)c1ccc(-n2cc(-c3ccc(C(C)(C)C)cc3)[n+]3c2SCCC3)cc1 was read as Lassa entry inh inconclusive, Marburg entry inh inconclusive, FMDV inh inconclusive and HCMV inh -98*.
COCCNC(=O)CN(Cc1ccccc1)S(=O)(=O)c1ccc2nc(C)sc2c1 was read as FMDV inh 8% and HCMV inh -61*.
`Cc1ccc(NC(=O)Cn2c(=O)oc3cc(S(=O)(=O)N4CCC(C)CC4)ccc32)cc1C` gave Marburg entry inh 0%, FMDV inh -12% and HCMV inh -69*.
For COc1ccc(-n2cnc(N)c2C(=O)c2cccc([N+](=O)[O-])c2)cc1 the results were Lassa entry inh -33%, Marburg entry inh inconclusive, FMDV inh 0% and HCMV inh -67*.
Screening Cc1nc2ccc(S(=O)(=O)CCC(=O)NCc3ccc(Cl)cc3)cc2s1 returned HCMV inh -7.
Screening C[N+](C)(C)Cc1ccccc1 returned Lassa entry inh -2%, Marburg entry inh 11%, FMDV inh 35µM* and HCMV inh -13.
`CC(=O)Nc1cccc(C(=O)/C=C/c2ccc(F)cc2)c1` gave Lassa entry inh inconclusive, Marburg entry inh inconclusive, FMDV inh inconclusive and HCMV inh -99*.
COc1ccc(OC(=O)c2cccc([N+](=O)[O-])c2)c(C(=O)/C=C/c2cccs2)c1 was read as Lassa entry inh -5%, Marburg entry inh -10%[46.1 µM], FMDV inh -21% and HCMV inh 29.
Screening Cc1nnsc1C(=O)N/N=C/c1c(F)cccc1Cl returned Marburg entry inh 4%[46.1 µM], FMDV inh 8% and HCMV inh inconclusive.
`O=C(Nc1ccc2oc(-c3ccc(F)cc3)nc2c1)c1ccccc1F` gave Lassa entry inh -1%, Marburg entry inh 1%, FMDV inh 11% and HCMV inh inconclusive.
`FC(F)(F)c1cc(CCN2CCNC[C@H]2Cc2cccc3ccccc23)cc(C(F)(F)F)c1` gave FMDV inh -28% and HCMV inh -80*.
Screening O=C1c2ccccc2C(=O)N1OS(=O)(=O)c1ccc(F)cc1 returned FMDV inh inconclusive and HCMV inh -7.
`O=C(O)c1cc2ccccc2c(N=Nc2cccnc2)c1O` gave Marburg entry inh -1%[46.1 µM] and FMDV inh inconclusive.
COc1ccc(CCn2c(C)cc(C(=O)CSc3nnnn3-c3ccccc3)c2C)cc1 was read as Lassa entry inh 13%, Marburg entry inh inconclusive, FMDV inh -14% and HCMV inh -70*.
CCOc1cc(/C=N\Nc2ncc(F)c(N3CCOCC3)n2)ccc1Oc1nc(Cl)ncc1F was read as Lassa entry inh inconclusive, Marburg entry inh inconclusive, FMDV inh 16µM* and HCMV inh -73*.
CN1CCN(C(=O)c2ccccc2NS(=O)(=O)c2ccc(F)cc2)CC1 was read as FMDV inh -20% and HCMV inh 0.
`Cc1cc(NC(=O)c2ccccc2Cl)ccc1NC(=O)c1ccccc1Cl` gave FMDV inh 34% and HCMV inh 93.
Screening CCN(CC)C(=O)C1CCCN(c2ncnc3c2cnn3-c2ccc(Cl)cc2)C1 (configuration not stated) returned FMDV inh 20µM* and HCMV inh -68*.
`Cn1c(SCC(=O)NC2CCCC2)nnc1-c1ccc(S(=O)(=O)N2CCOCC2)cc1` gave Lassa entry inh 6%, Marburg entry inh 4%, FMDV inh -21% and HCMV inh 24.
`Cc1c(C(=O)N(C)Cc2ccccc2)sc2nc(-c3ccc(F)cc3)cn12` gave Lassa entry inh inconclusive, FMDV inh 2% and HCMV inh -82*.
For Cc1ccc(NC(=O)c2ccccc2NS(=O)(=O)c2ccc(Cl)s2)cc1 the results were Lassa entry inh inconclusive, Marburg entry inh 10µM*, FMDV inh 35% and HCMV inh -98*.
Screening COc1ccccc1N1CCN(S(=O)(=O)c2ccccc2F)CC1 returned Lassa entry inh -7%, Marburg entry inh 5%, FMDV inh -9% and HCMV inh 11.
Screening Cc1ccc([N+](=O)[O-])cc1S(=O)(=O)Nc1ccc(C(=O)N(C)C)cc1 returned Lassa entry inh 9%, Marburg entry inh 6%[46.1 µM], FMDV inh 0% and HCMV inh inconclusive.
